Where “and” joins values, the source holds several entries; their conditions need not be identical. Equal values may be shown once. Hit rate of the full screen: of about 340,000 compounds, about 700 (0.21%) were called active. No stated cut-off is given here; in the data, active means inhibition above about 22% (passing the limit was not always enough); inactive means the rest. The list comes from a sample in which actives are over-represented; it also holds similar structures and randomly drawn compounds.
biological target: Mu-type opioid receptor (Homo sapiens) + Delta-type opioid receptor (Homo sapiens) (UniProt P35372+P41143); experiment: OPRM1-OPRD1 heterodimer inverse agonism – cell-based, luminescence, primary screen (AID 504357); conditions: cell-based MOR-DOR heterodimer luminescence, at 9.3 µM, active compounds read high;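 further: 0% = cells with DMSO and 100% = wells without cells with DMSO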
Sequence (P35372 whole entry, looked up): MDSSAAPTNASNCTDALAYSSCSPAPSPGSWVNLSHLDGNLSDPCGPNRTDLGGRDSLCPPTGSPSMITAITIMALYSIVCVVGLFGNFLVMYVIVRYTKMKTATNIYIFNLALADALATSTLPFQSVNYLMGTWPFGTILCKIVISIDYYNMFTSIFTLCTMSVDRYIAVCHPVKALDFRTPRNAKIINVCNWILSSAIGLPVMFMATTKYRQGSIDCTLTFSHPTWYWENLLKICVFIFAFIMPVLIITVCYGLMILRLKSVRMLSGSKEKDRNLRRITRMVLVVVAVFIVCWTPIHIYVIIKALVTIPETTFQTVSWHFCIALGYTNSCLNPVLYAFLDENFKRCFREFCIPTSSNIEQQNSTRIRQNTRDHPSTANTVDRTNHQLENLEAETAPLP
Sequence (P41143 whole entry, looked up): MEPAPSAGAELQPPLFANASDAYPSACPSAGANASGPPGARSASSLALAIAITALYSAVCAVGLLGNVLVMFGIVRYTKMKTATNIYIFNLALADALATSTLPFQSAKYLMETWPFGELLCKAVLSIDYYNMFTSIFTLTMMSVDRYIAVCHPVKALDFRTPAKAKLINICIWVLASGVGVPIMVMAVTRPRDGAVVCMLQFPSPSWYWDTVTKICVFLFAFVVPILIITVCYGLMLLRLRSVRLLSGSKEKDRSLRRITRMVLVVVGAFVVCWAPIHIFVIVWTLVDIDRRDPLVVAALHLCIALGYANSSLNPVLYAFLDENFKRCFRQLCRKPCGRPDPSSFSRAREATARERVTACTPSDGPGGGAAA

Compound | inhibition
O=C1C(=O)N(CC2COc3ccccc3O2)c2ccccc21 (stereo unspecified) | 35.1% (active)
O=C1c2ccccc2C(=O)N1CCOc1ccc(F)cc1 | -0.37% (inactive)
O=S(=O)(c1cnccc1N1CCN(/N=C/c2ccc(Br)cc2)CC1)N1CCCCC1 | 6.92% (inactive)
N#Cc1cccc(NC(=O)CCC2CCCC2)c1 | -3.46% (inactive)
Cc1ccccc1OCC(=O)NNC(=O)c1ccc(-n2cncn2)c([N+](=O)[O-])c1 | 8.19% (inactive)
CC(C)c1ccc(S(=O)(=O)N2CCN(C(=O)c3ccc(N4CCCC4)c([N+](=O)[O-])c3)CC2)cc1 | 19.3% (inactive)
Cc1cc(Cl)c(S(=O)(=O)NCc2cccnc2)cc1OCC(N)=O | 11.2% (inactive)
COC(CNC(=O)c1ccc2c(c1)ncn2-c1cc(C)cc(C)c1)OC | 13% (inactive)
CCc1c(C)sc(NC(=O)OC)c1C(=O)N1CCOCC1 | 5.54% (inactive)
CC1CCN(C(=O)c2ccc3c(=O)n4c(nc3c2)CCCCC4)CC1 | -4.92% (inactive)
CCNC(=S)NNC(=O)Cc1ccccc1 | 2.92% (inactive)
O=C(c1ccco1)N1CCN(C(=O)C2CC(c3ccc(Cl)c(Cl)c3)=NO2)CC1 (stereo unspecified) | 9.92% (inactive)
CC[C@]1(C(=O)OC)[C@H]2C(=O)N(Cc3ccccc3)C(=O)[C@H]2[C@H]2CN=C(SCc3ccc(Cl)cc3)N21 | -1.44% (inactive)
C/C(O)=C\c1nc(=O)c2c(C)cc(C)nc2n1-c1ccccc1 | -10.5% (inactive)
CC(C)NC(=O)CSc1nnc(COc2ccccc2Cl)o1 | 16.3% (inactive)
CC(OC(=O)CN1C(=O)c2ccccc2C1=O)C(=O)c1ccccc1 (stereo unspecified) | 9.57% (inactive)
CC(C)CCSc1ncnc2c1oc1nc3c(cc12)COC(C)(C)C3 | 5.61% (inactive)
CCc1noc(C)c1C(=O)N1CCN(S(=O)(=O)c2cccc(C(F)(F)F)c2)CC1 | 9.18% (inactive)

Compound | inhibition
C[n+]1ccc(C(=O)NCc2ccccc2)cc1 | -0.68% (inactive)
CN(O)C(=S)c1ccccc1 | 41.1% (active)
COC(=O)Cc1c(-c2[nH]c3ccccc3c2CC(=O)OC)[nH]c2ccccc12 | 42.2% (active)
CN(CC(=O)O)C(=O)c1ccccc1 | 10.9% (inactive)
NNc1cccc(C=Cc2ccccc2)cc1=O | -23.2% (inactive)
CN1CC(=O)N=C1N | 16.7% (inactive) and 15.6% (inactive)
O=S(=O)(c1ccc(Br)c2ccccc12)N1CCOCC1 | 15.2% (inactive)
Cc1ccc(S(=O)(=O)N2CCOCC2)cc1C(=O)NC(=S)N(Cc1ccccc1)C(C)C | 20% (inactive)
COc1cc(NS(=O)(=O)c2ccc3ccccc3c2)c2ncccc2c1 | 38.6% (active)
Nc1ccc2c(c1)C(O)c1ccc(Cl)cc1-2 (stereo unspecified) | -2.52% (inactive)
O=C(CCN1CCN(C/C=C/c2ccccc2)CC1)Nc1ccccc1Cl | 1.43% (inactive)
COC(=O)c1scc(C)c1NC(=O)CSc1ccc(Cl)cc1 | 0.66% (inactive)
O=C(CN1CCCSc2ccccc21)N1CCN(S(=O)(=O)c2cccc(F)c2)CC1 | 9.06% (inactive)
O=S(=O)(NCc1ccccc1)c1ccc(S(=O)(=O)N2CCCC2)cc1 | 7.6% (inactive)
CC(=O)c1ccc(NC(=O)C(C)N(C)CC(=O)Nc2ccccc2Cl)cc1 (stereo unspecified) | 2.42% (inactive)
COC(=O)[C@H]1Cc2cnoc2C[C@]1(C)C(=O)O | 8.29% (inactive)
Cc1ccc(NNC(=O)c2cccs2)cc1Cl | 53.4% (active)
COc1ccccc1N1CCN(CC(=O)Nc2ccnn2C2CCCC2)CC1 | 0.88% (inactive)

Source: PubChem BioAssay AID504357 (The Scripps Research Institute Molecular Screening Center, 2011)
